Active and inactive are the calls of the source. How the source made its calls: active means hit-call score of the fitted dose curve at least 0.9, where 1 is the maximum; inactive means score below 0.9.

The term AC50 denotes the concentration at which the activity in the assay is half-maximal.

Common to all, as to conditions: mRNA level, 48 h; actives raise or lower the signal
Read-out in assay [1]: ABC Transporter (ABCB11), ABCB11 (gene 8647)
The assay can be described thus: LTEA_HepaRG_ABCB11: Life Technologies and Expression Analysis (LTEA) Assay for ABC Transporter (ABCB11) using HepaRG (AID 2283463). The essentials:
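ABCB11 transcript levels are read by Fluidigm TaqMan qRT-PCR after 48 h chemical treatment of human HepaRG cells. Concentrations span 100 uM downward in half-log steps with 0.5% DMSO; gain or loss is fitted against DMSO controls.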

Read-out in assay [2]: ABC Transporter (ABCC2), ABCC2 (gene 1244)
Put plainly: LTEA_HepaRG_ABCC2: Life Technologies and Expression Analysis (LTEA) Assay for ABC Transporter (ABCC2) using HepaRG (AID 2283464). The essentials: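 qRT-PCR (TaqMan, Fluidigm array) read-out of ABCC2 mRNA, normalized to three housekeeping genes. Differentiated HepaRG cells were treated 48 h in serum-free induction medium with 8-point half-log series from 100 uM in 0.5% DMSO; curves fitted bidirectionally relative to DMSO.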

Read-out in assay [3]: Broad substrate specificity ATP-binding cassette transporter ABCG2 (Homo sapiens) (UniProt Q9UNQ0)
Put plainly: LTEA_HepaRG_ABCG2: Life Technologies and Expression Analysis (LTEA) Assay for ABC Transporter (ABCG2) using HepaRG (AID 2283465). The essentials: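 Read-out is ABCG2 mRNA induction or loss quantified by qRT-PCR after 48 h chemical treatment of human HepaRG cells, normalized to three housekeeping genes. Concentrations reached 100 uM top in half-log steps; fitting was bidirectional against 0.5% DMSO.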

Read-out in assay [4]: ATP-citrate lyase (ACLY), ACLY (gene 47)
The assay can be described thus: LTEA_HepaRG_ACLY: Life Technologies and Expression Analysis (LTEA) Assay for ATP-citrate lyase (ACLY) using HepaRG (AID 2283466). The method, boiled down:
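HepaRG, 48 h exposure, 8-pt half-log dilutions (top 100 uM), 0.5% DMSO. Readout: ACLY mRNA, TaqMan qRT-PCR, housekeeping-normalized (ACTB/GAPDH/POLR2A). Bidirectional curve fit vs DMSO.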

Read-out in assay [5]: Peroxisomal acyl-coenzyme A oxidase 1 (ACOX1) gene, ACOX1 (gene 51)
Put plainly: LTEA_HepaRG_ACOX1: Life Technologies and Expression Analysis (LTEA) Assay for Peroxisomal acyl-coenzyme A oxidase 1 (ACOX1) gene using HepaRG (AID 2283467). The essentials:
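Measured by qRT-PCR against three housekeeping genes: ACOX1 transcript change in human HepaRG cells after 48 h dosing. Concentrations ran up to 100 uM in half-log steps. Curves were fitted bidirectionally relative to 0.5% DMSO.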

Read-out in assay [6]: Alkaline Phosphatase, Placental (ALPP) gene, ALPP (gene 250)
Put plainly: LTEA_HepaRG_ALPP: Life Technologies and Expression Analysis (LTEA) Assay for Alkaline Phosphatase, Placental (ALPP) gene using HepaRG (AID 2283468).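 On AC50: differentiated human HepaRG liver cells in serum-free induction medium.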 The method, boiled down: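 qRT-PCR readout of ALPP mRNA (Fluidigm TaqMan), normalized to ACTB/GAPDH/POLR2A, after 48 h chemical exposure of HepaRG cells; 8-point half-log series, top 100 uM, 0.5% DMSO vehicle. Bidirectional curve fit versus DMSO baseline.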

Read-out in assay [7]: Bcl-2 (BAD) gene, BAD (gene 572)
Put plainly: LTEA_HepaRG_BAD: Life Technologies and Expression Analysis (LTEA) Assay for Bcl-2 (BAD) gene using HepaRG (AID 2283469). The essentials: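 BAD transcript change, measured by qRT-PCR against three housekeeping genes and fitted in both directions relative to 0.5% DMSO, after 48 h chemical treatment of human HepaRG liver cells at concentrations up to 100 uM.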

Read-out in assay [8]: Bcl-2 (BAX) gene, BAX (gene 581)
Put plainly: LTEA_HepaRG_BAX: Life Technologies and Expression Analysis (LTEA) Assay for Bcl-2 (BAX) gene using HepaRG (AID 2283470). The method, boiled down: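 Concentration-response endpoint fitted in both directions relative to 0.5% DMSO vehicle. Human HepaRG cultures receive test chemicals for 48 h at up to 100 uM; BAX mRNA is quantified by qRT-PCR against housekeeping genes.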

Read-out in assay [9]: adenosine kinase (ADK) gene, ADK (gene 132)
Put plainly: LTEA_HepaRG_ADK: Life Technologies and Expression Analysis (LTEA) Assay for adenosine kinase (ADK) gene using HepaRG (AID 2283471). The essentials:
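HepaRG (human liver), 48 h chemical exposure, 8-pt half-log series, top 100 uM, 0.5% DMSO vehicle. Readout: ADK mRNA by qRT-PCR vs housekeeping genes; bidirectional curve fit relative to DMSO baseline.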

Read-out in assay [10]: Alpha-fetoprotein (AFP) gene, AFP (gene 174)
The assay can be described thus: LTEA_HepaRG_AFP: Life Technologies and Expression Analysis (LTEA) Assay for Alpha-fetoprotein (AFP) gene using HepaRG (AID 2283472). The essentials: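 After a 48 h plating period, cells are moved to serum-free induction medium and dosed in duplicate (100 uM maximum, half-log dilutions, 0.5% DMSO) for another 48 h. Total RNA goes to TaqMan qRT-PCR; AFP signal is housekeeping-normalized.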

Read-out in another assay: BCL2L11 (gene 10018)
The assay can be described thus: LTEA_HepaRG_BCL2L11: Life Technologies and Expression Analysis (LTEA) Assay for Bcl-2 (BCL2L11) gene using HepaRG (AID 2283473). The method, boiled down: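 HepaRG, 48 h exposure, 8-pt half-log series from 100 uM in 0.5% DMSO, duplicates; qRT-PCR (Fluidigm TaqMan) for BCL2L11, housekeeping-normalized; bidirectional curve fit relative to DMSO baseline.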

Read-out in assay [11]: Apolipoprotein A-V (APOA5) gene, APOA5 (gene 116519)
The assay can be described thus: LTEA_HepaRG_APOA5: Life Technologies and Expression Analysis (LTEA) Assay for Apolipoprotein A-V (APOA5) gene using HepaRG (AID 2283474). The essentials:
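HepaRG, 48 h chemical exposure in serum-free induction medium, 8-pt half-log series (top 100 uM), 0.5% DMSO vehicle, duplicates. Readout: APOA5 mRNA by qRT-PCR, housekeeping-normalized; bidirectional fit vs DMSO baseline.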

Read-out in assay [12]: Apoptosis regulator Bcl-2 (Homo sapiens) (UniProt P10415)
The assay can be described thus: LTEA_HepaRG_BCL2: Life Technologies and Expression Analysis (LTEA) Assay for Bcl-2 gene using HepaRG (AID 2283475). The essentials:
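Expression change of BCL2 mRNA in HepaRG after 48 h dosing, quantified by TaqMan qRT-PCR against three endogenous controls. Concentration-response used eight points up to 100 uM, vehicle 0.5% DMSO.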

Read-out in assay [13]: Bcl-2 (BID) gene, BID (gene 637)
Put plainly: LTEA_HepaRG_BID: Life Technologies and Expression Analysis (LTEA) Assay for Bcl-2 (BID) gene using HepaRG (AID 2283476). The method, boiled down:
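Gain or loss of BID expression is fitted relative to 0.5% DMSO vehicle. Human HepaRG liver cells received a 48 h chemical exposure over an eight-point concentration range.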

Read-out in the next assay: Caspase-3 (Homo sapiens) (UniProt P42574)
The assay can be described thus: LTEA_HepaRG_CASP3: Life Technologies and Expression Analysis (LTEA) Assay for cysteine-aspartic acid protease (CASP3) using HepaRG (AID 2283477). The essentials:
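HepaRG, 48 h exposure, 8 conc. (top 100 uM, half-log steps, duplicate), 0.5% DMSO vehicle; qRT-PCR of CASP3 transcript, housekeeping-normalised (ACTB/GAPDH/POLR2A); bidirectional curve fit vs DMSO baseline.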

Read-out in assay [14]: cysteine-aspartic acid protease (CASP8), CASP8 (gene 841)
Put plainly: LTEA_HepaRG_CASP8: Life Technologies and Expression Analysis (LTEA) Assay for cysteine-aspartic acid protease (CASP8) using HepaRG (AID 2283480). The method, boiled down: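 HepaRG, 48 h exposure, duplicate wells; 8 conc, half-log from 100 uM, 0.5% DMSO. Serum-free induction medium. CASP8 mRNA by TaqMan qRT-PCR, norm. ACTB/GAPDH/POLR2A; gain/loss fitted vs DMSO.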

Read-out in assay [15]: Cytochrome P450 (CYP24A1), CYP24A1 (gene 1591)
The assay can be described thus: LTEA_HepaRG_CYP24A1: Life Technologies and Expression Analysis (LTEA) Assay for Cytochrome P450 (CYP24A1) using HepaRG (AID 2283478). The method, boiled down: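 qRT-PCR read-out: CYP24A1 transcript levels normalized to three housekeeping genes, bidirectional curve fits against 0.5% DMSO baseline. Human HepaRG cells treated 48 h with chemicals at eight concentrations from 100 uM in half-log steps.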

Read-out in assay [16]: Cytochrome P450 (CYP1A2), CYP1A2 (gene 1544)
Put plainly: LTEA_HepaRG_CYP1A2: Life Technologies and Expression Analysis (LTEA) Assay for Cytochrome P450 (CYP1A2) using HepaRG (AID 2283479). The method, boiled down: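 HepaRG, 48 h exposure, top 100 uM, half-log 8-pt, 0.5% DMSO vehicle, duplicates. Readout: TaqMan qRT-PCR of CYP1A2 mRNA, housekeeping-normalized (ACTB/GAPDH/POLR2A). Gain/loss fit relative to DMSO baseline.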

Read-out in assay [17]: Cytochrome P450 (CYP2B6), CYP2B6 (gene 1555)
The assay can be described thus: LTEA_HepaRG_CYP2B6: Life Technologies and Expression Analysis (LTEA) Assay for Cytochrome P450 (CYP2B6) using HepaRG (AID 2283481). The method, boiled down:
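Read-out is CYP2B6 mRNA by TaqMan qRT-PCR, normalized to three housekeeping genes and fitted bidirectionally against 0.5% DMSO baseline. Human HepaRG cells received test chemicals for 48 h, top concentration 100 uM, half-log dilutions.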

Read-out in assay [18]: Cytochrome P450 2C19 (Homo sapiens) (UniProt P33261)
The assay can be described thus: LTEA_HepaRG_CYP2C19: Life Technologies and Expression Analysis (LTEA) Assay for CYP2C19 using HepaRG (AID 2283482). The method, boiled down: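 HepaRG, 48 h chemical exposure, 8-pt half-log series from 100 uM in 0.5% DMSO, duplicates. Readout: CYP2C19 mRNA by TaqMan qRT-PCR, housekeeping-normalized. Bidirectional fit vs DMSO baseline; phenobarbital 1mM as induction control.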

Caspase-3 (Homo sapiens), sequence (P42574 whole entry, looked up): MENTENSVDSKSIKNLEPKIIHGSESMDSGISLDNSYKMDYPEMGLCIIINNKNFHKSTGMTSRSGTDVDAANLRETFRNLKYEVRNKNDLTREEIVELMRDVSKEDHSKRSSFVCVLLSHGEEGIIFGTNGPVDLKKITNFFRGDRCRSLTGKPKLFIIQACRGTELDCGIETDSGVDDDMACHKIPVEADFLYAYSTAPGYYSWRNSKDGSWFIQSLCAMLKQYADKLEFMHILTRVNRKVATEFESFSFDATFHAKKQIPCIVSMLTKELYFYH
Broad substrate specificity ATP-binding cassette transporter ABCG2 (Homo sapiens), sequence (Q9UNQ0 whole entry, looked up): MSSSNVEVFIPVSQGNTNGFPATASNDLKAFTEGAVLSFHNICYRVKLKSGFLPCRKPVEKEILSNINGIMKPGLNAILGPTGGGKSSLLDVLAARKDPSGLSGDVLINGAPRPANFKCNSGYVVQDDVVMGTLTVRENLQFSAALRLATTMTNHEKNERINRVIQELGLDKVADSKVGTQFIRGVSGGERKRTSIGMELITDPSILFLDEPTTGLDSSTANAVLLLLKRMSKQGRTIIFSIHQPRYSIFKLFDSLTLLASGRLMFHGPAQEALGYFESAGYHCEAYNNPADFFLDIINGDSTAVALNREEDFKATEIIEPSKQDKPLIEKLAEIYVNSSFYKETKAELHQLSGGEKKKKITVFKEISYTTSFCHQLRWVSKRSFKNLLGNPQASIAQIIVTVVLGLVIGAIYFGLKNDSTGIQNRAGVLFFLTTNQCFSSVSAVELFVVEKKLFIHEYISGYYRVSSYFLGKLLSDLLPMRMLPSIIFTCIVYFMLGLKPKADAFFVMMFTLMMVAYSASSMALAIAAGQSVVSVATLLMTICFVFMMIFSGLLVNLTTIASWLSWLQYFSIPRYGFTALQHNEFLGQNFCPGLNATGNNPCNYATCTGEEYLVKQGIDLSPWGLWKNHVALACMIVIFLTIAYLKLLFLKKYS
Apoptosis regulator Bcl-2 (Homo sapiens), sequence (P10415 whole entry, looked up): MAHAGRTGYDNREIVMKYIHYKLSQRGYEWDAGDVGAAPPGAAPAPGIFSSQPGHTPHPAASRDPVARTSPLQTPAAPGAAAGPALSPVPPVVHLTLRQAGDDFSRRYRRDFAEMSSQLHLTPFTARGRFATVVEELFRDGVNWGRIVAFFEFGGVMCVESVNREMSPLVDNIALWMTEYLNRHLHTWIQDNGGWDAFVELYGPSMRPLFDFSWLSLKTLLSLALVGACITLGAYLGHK
Cytochrome P450 2C19 (Homo sapiens), sequence (P33261 whole entry, looked up): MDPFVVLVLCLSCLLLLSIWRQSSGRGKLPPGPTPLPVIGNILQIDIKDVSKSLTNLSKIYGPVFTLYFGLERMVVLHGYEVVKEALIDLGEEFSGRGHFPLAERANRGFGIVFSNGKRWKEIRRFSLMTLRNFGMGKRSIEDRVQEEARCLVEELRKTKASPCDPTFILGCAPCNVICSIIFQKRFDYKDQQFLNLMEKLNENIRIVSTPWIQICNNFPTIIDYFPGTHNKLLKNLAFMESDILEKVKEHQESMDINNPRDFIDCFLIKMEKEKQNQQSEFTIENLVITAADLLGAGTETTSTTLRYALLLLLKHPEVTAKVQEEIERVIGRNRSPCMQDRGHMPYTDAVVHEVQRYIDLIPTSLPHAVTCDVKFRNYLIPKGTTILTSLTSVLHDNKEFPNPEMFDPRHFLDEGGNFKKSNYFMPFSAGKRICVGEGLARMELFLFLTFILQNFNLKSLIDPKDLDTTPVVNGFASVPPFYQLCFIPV

As for `CC(C)=CCC/C(C)=C/CO`, the molecule was called inactive in assay [1], in assay [2], in assay [3], in assay [4], in assay [5] and in [6]. Besides, the result (in assay [7]; in assay [8]; in assay [9]; in assay [10]; with BCL2L11 (gene 10018); in [11]) was inactive. Moreover, the molecule was called inactive (in assay [12]; in assay [13]; with Caspase-3 (Homo sapiens); in assay [14]).
In the case of `CCCCCCCCO`, the molecule was classed as inactive in [1], in assay [2], in [3], in assay [4], in [5] and in assay [6]. Besides, the result (in assay [7]; in assay [8]; in assay [9]; with BCL2L11 (gene 10018); in [11]; in [12]) was inactive. In addition, the molecule was called inactive (in assay [13]; with Caspase-3 (Homo sapiens); in [15]; in assay [16]; in [14]; in assay [17]). Also, the molecule was called inactive in assay [18].
Regarding `C1N2CN3CN1CN(C2)C3`, the molecule was classed as inactive in assay [1], in assay [2], in [3], in [4], in [5] and in assay [6]. The result (in assay [7]; in assay [8]; in assay [9]; in assay [10]; in the assay with BCL2L11 (gene 10018); in assay [11]) was inactive. Besides, the call (in [12]; in assay [13]; with Caspase-3 (Homo sapiens); in assay [15]; in [17]; in assay [18]) was inactive. The AC50 in assay [16] was 68.7 µM (active).
`O=c1[nH]c2ccc(S(=O)CCN3CCC(Cc4ccc(F)cc4)CC3)cc2o1` (stereo unspecified): the result in [1], in [4], in assay [5], in assay [7], in assay [8] and in [9] was inactive. The molecule was classed as inactive (with BCL2L11 (gene 10018); in [12]; in assay [13]; with Caspase-3 (Homo sapiens); in assay [15]; in assay [16]). In addition, the AC50 was 50 µM (active) in assay [2]; 50 µM (active) in assay [3]; 64.7 µM (active) in [6]; 61.1 µM (active) in [10]; 82.3 µM (active) in assay [17].
